Common to all, as to assay: modulators of BK channel variants, profiling panel, selectivity assay, cell-based, U2OS BacMam, thallium flux, beta subunits (AID 1259406);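 also: initial slope of Thallos dye fluorescence rise after thallium is added; log ratio against the mean of 0.3% DMSO vehicle wells on the same plate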
Assay [1] deals with F380Y. Particulars: at 30 µM.
The subject of assay [2] is F380Y/beta1. The settings on record: at 30 µM.
For assay [3], the system named is F380Y/beta2Delta. The settings on record: at 30 µM.
Assay [4] deals with F380Y/beta4. Particulars: at 30 µM.
Assay [5] deals with Calcium-activated potassium channel subunit alpha-1 (Homo sapiens) + Leucine-rich repeat-containing protein 26 (Homo sapiens) (UniProt Q12791+Q2I0M4). Particulars: F380Y/Slo1WT/gamma1, at 30 µM.
For assay [6], the system named is R275C. The settings on record: at 30 µM.
Assay [7] deals with R275C/beta1. Particulars: at 30 µM.
Assay [8] relates to R275C/beta2Delta. The settings on record: at 30 µM.
The subject of assay [9] is R275C/beta4. The settings on record: at 30 µM.
For assay [10], the system named is R275C/Slo1WT/beta2. Particulars: at 30 µM.

Values without a mark were called inactive. Active and inactive are the calls of the source.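 The calls were made as follows: active = thallium flux through the channel raised or lowered by more than 3 SD from vehicle-only wells, actives on both sides; inactive = the rest.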

We go through 13 compounds from PubChem BioAssay.

Chain of Calcium-activated potassium channel subunit alpha-1 (Homo sapiens) + Leucine-rich repeat-containing protein 26 (Homo sapiens) (Q2I0M4 whole entry, looked up, one chain of several): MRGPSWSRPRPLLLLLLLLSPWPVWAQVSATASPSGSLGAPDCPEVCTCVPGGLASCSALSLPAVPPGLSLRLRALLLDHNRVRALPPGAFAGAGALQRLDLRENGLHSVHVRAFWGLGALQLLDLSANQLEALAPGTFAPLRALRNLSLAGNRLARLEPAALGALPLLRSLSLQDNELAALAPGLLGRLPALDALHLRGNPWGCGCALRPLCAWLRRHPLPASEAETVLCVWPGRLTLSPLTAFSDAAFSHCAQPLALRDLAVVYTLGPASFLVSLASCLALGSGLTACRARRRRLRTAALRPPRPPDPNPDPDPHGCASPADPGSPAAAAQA

As for `COc1ccc(Oc2ccc([N+](=O)[O-])cc2C2=NC(=CN(C)C)C(=O)O2)cc1`, the log fold change Tl+ flux in [1] was -0.0336; in assay [2], -0.0257; in assay [3], -0.0604; in [4], -0.00321; in assay [5], -0.0547; in assay [6], -0.0108. The log fold change Tl+ flux in assay [7] is -0.015; in [8], -0.0321; in assay [9] it was -0.00628; in assay [10], -0.0407.
As to `CSc1nc(C)nc(Sc2cccc(C(F)(F)F)c2)c1C#N`, the log fold change Tl+ flux was -0.0573 in [1]; 0.0287 in assay [2]; 0.00499 in assay [3]; 0.0691 in assay [4]; 0.0378 in assay [5]; -0.0292 in assay [6]. Besides, the log fold change Tl+ flux in assay [7] was -0.00668; in assay [8] it was -0.023; in assay [9], 0.00747; in [10] it was 0.00901.
For the compound `CN1CCN(CC(=O)Nc2ccccc2Oc2ccccc2)CC1`, the log fold change Tl+ flux in [1] was 0.0235; in [2] it was 0.0196; in [3], 0.0764; in assay [4], 0.0239; in assay [5], 0.0414; in assay [6] it was -2.9e-05. Moreover, the log fold change Tl+ flux in assay [7] is 0.00212; in [8] it was 0.00784; in [9], 0.00808; in assay [10], 0.0378.
Consider `CCCCCCCCCCCCSC(=S)NCC1CCCO1` (stereo not given), for which the log fold change Tl+ flux in assay [1] is 0.0353; in [2], 0.0262; in assay [3] it was 0.0128; in assay [4] it was 0.0306; in assay [5], 0.0128; in assay [6], -0.00711. The log fold change Tl+ flux is -0.0124 in assay [7], 0.0322 in [8], -0.00355 in [9] and -0.00192 in assay [10].
Turning to `Cc1cc(NS(=O)(=O)c2ccc(NC(=O)c3nccnc3C(=O)O)cc2)no1`, the log fold change Tl+ flux in assay [1] was -0.0365; in [2], 0.00855; in assay [3], -0.054; in [4], -0.0573; in assay [5] it was -0.136 (active); in assay [6], -0.0122. Moreover, the log fold change Tl+ flux in assay [7] is 0.022; in [8] it was -0.0352; in assay [9], 0.0165; in assay [10] it was -0.0416.
Turning to `CCCCC#Cc1ccc(C(=O)NNC(=O)Nc2ccccc2)o1`, the log fold change Tl+ flux in assay [1] is 0.0775; in assay [2], -0.0382; in assay [3] it was 0.0115; in [4], 0.00448; in [5] it was -0.0213; in [6] it was 0.0317. For the same compound, the log fold change Tl+ flux in [7] was 0.0182; in assay [8], -0.00673; in [9], -0.0333; in [10], 0.023.
Consider `COC(=O)c1cc(S(=O)(=O)N(Cc2ccc(OC)cc2)Cc2cccn2C)oc1C`, for which the log fold change Tl+ flux in assay [1] was -0.118 (active); in assay [2], -0.0838 (active); in [3] it was -0.0509; in [4], -0.483 (active); in assay [5], -0.414 (active); in [6], -0.56 (active). Moreover, the log fold change Tl+ flux in assay [7] was -0.496 (active); in assay [8], -0.122 (active); in assay [9] it was -0.289 (active); in assay [10], -0.135 (active).
As to `CC(=O)Oc1ccc(OC(C)=O)c2cc3c(OC(C)=O)ccc(OC(C)=O)c3cc12`, the log fold change Tl+ flux in assay [1] was -0.0214; in assay [2], -0.0286; in assay [3], -0.0254; in assay [4], 0.0175; in [5], 0.0282; in [6], -0.0106. In addition, the log fold change Tl+ flux in [7] was -0.0199; in assay [8], -0.0114; in assay [9] it was -0.0622; in assay [10], 0.0234.
`CCc1cc(C(=O)c2ccc(OC)cc2)c(NC(=O)CN2CCN(C)CC2)s1`: the log fold change Tl+ flux was -0.0314 in assay [1]; -0.0083 in [2]; -0.00202 in assay [3]; -0.0121 in assay [4]; 0.0213 in assay [5]; -0.0119 in [6]. In addition, the log fold change Tl+ flux in assay [7] was -0.00614; in assay [8], 0.00802; in assay [9] it was 0.0372; in assay [10], -0.00941.
Regarding `CC(C)c1ccc(NC(=S)NC2CC3CC2C2C=CCC32)cc1` (stereo not given), the log fold change Tl+ flux in assay [1] was 0.00954; in [2], -0.00688; in assay [3] it was -0.0661; in [4], -0.422 (active); in assay [5], -0.206 (active); in [6] it was -0.205 (active). For the same compound, the log fold change Tl+ flux in assay [7] was -0.152 (active); in [8] it was -0.109 (active); in assay [9] it was -0.11 (active); in assay [10], -0.0657.
Turning to `O=c1[nH]nc(N2CCSCC2)[nH]1`, the log fold change Tl+ flux is 0.00841 in assay [1]; 0.0329 in assay [2]; -0.0177 in assay [3]; 0.0123 in assay [4]; -0.0239 in assay [5]; 0.0133 in assay [6]. Besides, the log fold change Tl+ flux in assay [7] was 0.000508; in assay [8] it was -0.00725; in assay [9] it was 0.0241; in [10] it was 0.014.
`Cc1ccc(-c2nc(N=CNOC(=O)c3ccc([N+](=O)[O-])cc3)sc2C)cc1Cl`: the log fold change Tl+ flux in assay [1] was 0.0323; in assay [2], 0.126 (active); in assay [3] it was 0.0425; in assay [4], 0.147 (active); in [5], 0.102; in assay [6], 0.00635. Moreover, the log fold change Tl+ flux in assay [7] is 0.0986; in assay [8], 0.13 (active); in assay [9], 0.142 (active); in assay [10], 0.0243.
As for `Cc1ccc(NC(=S)NCCO)cc1`, the log fold change Tl+ flux in assay [1] is 0.021; in [2], 0.0481; in assay [3] it was 0.0272; in assay [4], -0.0116; in assay [5], -0.000511; in [6] it was 0.0409. Moreover, the log fold change Tl+ flux in assay [7] was -0.0306; in assay [8] it was -0.0145; in assay [9], 0.0201; in assay [10] it was 0.0248.
